Biological target: Kr (Drosophila melanogaster, UniProt P07247 220-332)
Assay: FP; 20 mM Tris-acetate pH 7.0, 50 "nM" NaCl as printed (probably mM), 0.01% Tween 20, 0.1 mM DTT; conventional titration
Conditions: tags: N-GST (pGEX-6P-1, kept); dsDNA, one strand shown

Kr, sequence (P07247 220-332): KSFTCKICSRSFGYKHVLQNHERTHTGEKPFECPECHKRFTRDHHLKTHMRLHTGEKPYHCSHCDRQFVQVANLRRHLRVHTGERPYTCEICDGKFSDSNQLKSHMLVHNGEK

Sequence	binding signal	Kd
TAGAGGGATTA	1.67 Kd / Kd of best base at the position	–
TTGAGGGACTA	3.27 Kd / Kd of best base at the position	–
TGGAGGGATTA	1.3 Kd / Kd of best base at the position	–
TTGAGCGATTA	27.9 Kd / Kd of best base at the position	–
TTGAGGGATTA	–	~0.2 nM
TTGAGGAATTA	2.59 Kd / Kd of best base at the position	–
CTGAGGGATTA	1.7 Kd / Kd of best base at the position	–
TTGAGGGTTTA	9.26 Kd / Kd of best base at the position	–
TTGAGGGATCA	4.06 Kd / Kd of best base at the position	–
TTGGGGGATTA	16.7 Kd / Kd of best base at the position	–
TTGAGGGATAA	1.82 Kd / Kd of best base at the position	–
TTGAGGGGTTA	1.22 Kd / Kd of best base at the position	–
TTGTGGGATTA	3.61 Kd / Kd of best base at the position	–
TCGAGGGATTA	1.5 Kd / Kd of best base at the position	–
TTGATGGATTA	4.9 Kd / Kd of best base at the position	–
TTGAGGGATGA	1.78 Kd / Kd of best base at the position	–
TTGAGAGATTA	15.7 Kd / Kd of best base at the position	–

Sequence	binding signal	Kd
TTGAGGGATTT	1.61 Kd / Kd of best base at the position	–
GTGAGGGATTA	1.3 Kd / Kd of best base at the position	–
TTGAGGGATTG	1.33 Kd / Kd of best base at the position	–
TTGAGTGATTA	37.9 Kd / Kd of best base at the position	–
ATGAGGGATTA	1.06 Kd / Kd of best base at the position	–
TTGAGGTATTA	13.8 Kd / Kd of best base at the position	–
TTGAGGGAATA	4.25 Kd / Kd of best base at the position	–
TTGACGGATTA	2.29 Kd / Kd of best base at the position	–
TTGAGGGATTC	2.58 Kd / Kd of best base at the position	–
TTTAGGGATTA	4.08 Kd / Kd of best base at the position	–
TTGAGGCATTA	267 Kd / Kd of best base at the position	–
TTGAAGGATTA	1.22 Kd / Kd of best base at the position	–
TTAAGGGATTA	1.14 Kd / Kd of best base at the position	–
TTCAGGGATTA	4.61 Kd / Kd of best base at the position	–
TTGAGGGCTTA	2.19 Kd / Kd of best base at the position	–
TTGCGGGATTA	12.2 Kd / Kd of best base at the position	–
TTGAGGGAGTA	2.01 Kd / Kd of best base at the position	–

Biological target: T1, Cad (Drosophila melanogaster, UniProt P09085 273-344)
T1 sequence: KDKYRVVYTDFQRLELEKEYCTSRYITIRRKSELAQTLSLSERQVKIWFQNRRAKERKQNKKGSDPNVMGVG
Assay: as above
Conditions: tags: N-GST (pGEX-6P-1, kept); dsDNA, one strand shown

Sequence	Kd	binding signal
CACTTTTTATA	~0.05 nM	–
CATTTTTTATA	–	6.67 Kd / Kd of best base at the position
TACTTTTTATA	–	1.3 Kd / Kd of best base at the position
CAGTTTTTATA	–	1.11 Kd / Kd of best base at the position

— paper PMC5913336, “True equilibrium measurement of transcription factor-DNA binding affinities using automated polarization microscopy”
